Among the test systems are NCI-H23 lung; NCI-H322M lung; HOP-62 NSCLC; NCI-H460 lung; HOP-92 NSCLC; NCI-H522 lung; A549/ATCC NSCLC; 786-0 renal; COLO 205 colon; DU-145 prostate; K-562 leukemia; MALME-3M melanoma; MDA-MB-231 breast; RXF 393 renal; SF-268 CNS; SF-295 CNS; SF-539 CNS; UACC-257 melanoma; M14 melanoma; HCT-15 colon.
What all share (experiment): NCI-60 one-dose screen, 48 h (100 = growth as untreated, 0 = no growth, -100 = all killed)
Common to all, as to conditions: 10 µM unless noted

About 83,000 compounds went through this panel and 20% of them were active in at least one assay; those are over-represented in the sample as a whole.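 A percent growth of 40 corresponds to 60% growth inhibition; 0 means no net growth; -100 means all cells died. Active threshold: below 10.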 Unmarked numbers belong to inactive results. The source made the active and inactive calls.

Growth data for eight compounds are collected here from PubChem BioAssay (NCI).

As for `COC(=O)/C(CCC=C(C)C)=C1\[C@@H](OC(C)=O)C[C@@]2(C)[C@H]1CC(=O)[C@H]1[C@@]3(C)CC[C@H](NCc4ccccc4)[C@@H](C)[C@@H]3CC[C@@]12C`, the growth with NCI-H23 lung was 93.4%; in the test on NCI-H322M lung, 103%; in the test on HOP-62 NSCLC, 87.3%; in the test with NCI-H460 lung, 88.8%; in the test with HOP-92 NSCLC it was 49.7%; in the test with NCI-H522 lung, 108%. The growth is 81.7% in the test with A549/ATCC NSCLC; 65.9% in the test on 786-0 renal; 60% in the test with COLO 205 colon; 96.5% with DU-145 prostate; 28.8% with K-562 leukemia; 92.5% with MALME-3M melanoma. Besides, the growth with MDA-MB-231 breast was 90.5%; with RXF 393 renal, 69.4%; in the test with SF-268 CNS it was 79.6%; with SF-295 CNS, 98.2%; with SF-539 CNS, 82.9%; with UACC-257 melanoma, 99.7%. For the same compound, the results for the growth in the test with M14 melanoma and with HCT-15 colon were 89.7% and 72.1%, respectively.
On to `Cc1ccc2nc(NC(=O)CSC(=S)N3CCN(c4ccccc4)CC3)sc2c1`, for which the growth was 83.7% in the test on NCI-H23 lung; 92.9% with NCI-H322M lung; 105% with HOP-62 NSCLC; 112% in the test on NCI-H460 lung; 82.6% with HOP-92 NSCLC; -81.8% (active) in the test on NCI-H522 lung. Also, the growth with A549/ATCC NSCLC is 94.6%; in the test on 786-0 renal it was 103%; in the test with COLO 205 colon, 116%; in the test with DU-145 prostate it was 112%; with K-562 leukemia, 95.7%; in the test with MALME-3M melanoma it was 105%. The growth was 101% with MDA-MB-231 breast; 108% in the test with RXF 393 renal; 101% in the test on SF-268 CNS; 104% in the test on SF-295 CNS; 104% in the test on SF-539 CNS; 108% in the test on UACC-257 melanoma. Moreover, the values for the growth in the test on M14 melanoma and in the test with HCT-15 colon were 97.8% and 97%, respectively.
With `COc1ccc(/C=c2\sc3n(c2=O)NC2C(N=3)N(C)C(=O)N2C)cc1` (stereo not given), the growth in the test on NCI-H23 lung was 96.6%; in the test with NCI-H322M lung, 92%; in the test with HOP-62 NSCLC, 101%; with NCI-H460 lung, 108%; with HOP-92 NSCLC, 100%; with NCI-H522 lung, 86.6%. Further, the growth is 99.8% in the test with A549/ATCC NSCLC; 97.7% in the test with 786-0 renal; 102% in the test with COLO 205 colon; 110% in the test on DU-145 prostate; 89.3% with K-562 leukemia; 97.6% with MALME-3M melanoma. Moreover, the growth was 96.8% in the test on MDA-MB-231 breast; 101% in the test with RXF 393 renal; 93.5% in the test on SF-268 CNS; 100% in the test on SF-295 CNS; 95.5% in the test on SF-539 CNS; 102% in the test with UACC-257 melanoma. Further, the growth in the test with M14 melanoma is 96.5%; with HCT-15 colon, 96.4%.
Take `O=C(N/N=C/c1ccccc1Cl)C(=O)Nc1cccc(C(F)(F)F)c1`: the growth in the test with NCI-H23 lung was 105%; in the test with NCI-H322M lung, 108%; in the test with HOP-62 NSCLC it was 106%; with NCI-H460 lung, 99.4%; in the test on HOP-92 NSCLC, 92.2%; in the test with NCI-H522 lung it was 105%. Moreover, the growth was 88.8% in the test with A549/ATCC NSCLC; 103% in the test on 786-0 renal; 113% with COLO 205 colon; 101% in the test with DU-145 prostate; 85.3% with K-562 leukemia; 111% in the test with MALME-3M melanoma. Besides, the growth was 99.3% with MDA-MB-231 breast; 97.9% in the test on RXF 393 renal; 105% with SF-268 CNS; 87.7% in the test on SF-295 CNS; 102% in the test with SF-539 CNS; 103% in the test with UACC-257 melanoma. The growth in the test with M14 melanoma is 105%; with HCT-15 colon, 97.1%.
Regarding `CC(=Nc1ccccc1)C1=C(O)C(Cc2ccc(F)cc2)NC1=O` (stereo not given), the growth in the test on NCI-H23 lung was 30.7%; in the test on NCI-H322M lung it was 37.5%; in the test with HOP-62 NSCLC, 42.7%; with NCI-H460 lung, 13.4%; with HOP-92 NSCLC it was 72.4%; in the test on NCI-H522 lung, -9.06% (active). Also, the growth in the test on A549/ATCC NSCLC was 35.9%; with 786-0 renal, 48.2%; with COLO 205 colon, -52.1% (active); with DU-145 prostate, 8.32% (active); with K-562 leukemia it was 12.3%; with MALME-3M melanoma, 24.2%. For the same compound, the growth was 69.7% in the test with MDA-MB-231 breast; 15.2% in the test on RXF 393 renal; 54.9% with SF-268 CNS; 8.24% (active) with SF-295 CNS; 18.7% in the test with SF-539 CNS; 38.8% in the test on UACC-257 melanoma. The figures for the growth in the test on M14 melanoma and with HCT-15 colon were 12.8% and 23.3%, respectively.
Consider `COc1ccccc1CNC(=O)C1c2ccccc2C(=O)N(CC(C)C)C1c1cccs1` (stereo not given), for which the growth was 76.6% in the test with NCI-H23 lung; 69.8% in the test on NCI-H322M lung; 62.6% in the test on HOP-62 NSCLC; 55.6% with NCI-H460 lung; 76% with HOP-92 NSCLC; 41% with NCI-H522 lung. Besides, the growth with A549/ATCC NSCLC was 60.7%; in the test on 786-0 renal, 75.1%; in the test with COLO 205 colon, 46.1%; with DU-145 prostate, 71.2%; in the test on K-562 leukemia, 16.4%; in the test on MALME-3M melanoma it was 46.4%. Further, the growth in the test with MDA-MB-231 breast was 19.6%; in the test on RXF 393 renal, -2.16% (active); in the test on SF-268 CNS, 65.7%; in the test on SF-295 CNS, -33.5% (active); with SF-539 CNS, 63.4%; in the test with UACC-257 melanoma, 96.2%. Besides, the results for the growth in the test on M14 melanoma and in the test on HCT-15 colon were 61.6% and 30.8%, respectively.
As to `O=c1c(-c2nc3ccccc3[nH]2)cc2ccccc2n1Cc1cn(Cc2ccc(N3CCOCC3)cc2)nn1`, the growth in the test with NCI-H23 lung was 76.5%; with NCI-H322M lung it was 68.8%; in the test on HOP-62 NSCLC, 16.3%; in the test with NCI-H460 lung, 55.3%; with HOP-92 NSCLC, 75.9%; in the test with NCI-H522 lung it was 28%. Moreover, the growth in the test on A549/ATCC NSCLC is 74.8%; in the test on 786-0 renal, 57.1%; in the test with COLO 205 colon, 83.7%; with DU-145 prostate it was 36.9%; in the test with K-562 leukemia, 100%; in the test with MALME-3M melanoma, 64.2%. In addition, the growth was 71.5% in the test with MDA-MB-231 breast; 35.7% in the test on RXF 393 renal; 22.6% in the test with SF-268 CNS; 95.4% in the test with SF-295 CNS; 52.6% in the test with SF-539 CNS; 78.7% with UACC-257 melanoma. Also, the growth in the test on M14 melanoma was 80.1%; in the test with HCT-15 colon it was 78.6%.
With `CCC(C)(C)C(=O)O[C@H]1C[C@@H](C)C=C2C=C[C@H](C)[C@H](CC[C@@H]3CC=CC(=O)O3)[C@H]21`, the growth is 78% with NCI-H23 lung; 103% in the test with NCI-H322M lung; 108% in the test on HOP-62 NSCLC; 101% in the test on NCI-H460 lung; 75.3% in the test with HOP-92 NSCLC; 39.4% with NCI-H522 lung. The growth is 78.7% in the test on A549/ATCC NSCLC; 110% in the test on 786-0 renal; 72.7% in the test on COLO 205 colon; 82.7% with DU-145 prostate; 32.8% in the test with K-562 leukemia; 94.1% in the test with MALME-3M melanoma. In addition, the growth is 96.9% in the test on MDA-MB-231 breast; 41.3% in the test on RXF 393 renal; 85.7% in the test with SF-268 CNS; 97.5% with SF-295 CNS; 96.1% in the test on SF-539 CNS; 60.4% with UACC-257 melanoma. Further, the growth with M14 melanoma was 61.3%; with HCT-15 colon it was 63.9%.
